Source: PubChem
Sfp inh: qHTS Assay for Inhibitors of Bacillus subtilis Sfp phosphopantetheinyl transferase (PPTase); Potency, µM, usual class: inhibitors; hit rate 3.5% among 310,000; Biochemical Sfp PPTase activity, qHTS; AID 1490, 2009; 4'-phosphopantetheinyl transferase ffp (Bacillus subtilis), Q9F4F7;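 note: the enzyme is Sfp with the accession as filed and its product quenches rhodamine fluorescence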
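Fluorescence-quenching assay: 15 nM Sfp-PPTase preincubated 15 min at room temperature with compound, then 5 uM rhodamine-CoA and 12.5 uM BHQ-2-labelled YbbR peptide added. Fluorescence (ex 525/em 598 nm) read at start and after 30 min; difference gives rate.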
HP1b chromo inh: HTS for Inhibitors of HP1-beta Chromodomain Interactions with Methylated Histone Tails. Chromobox protein homolog 1 (Homo sapiens), P83916. AlphaScreen HP1-beta / biotin-H3K9me3 peptide binding. Potency, µM (highest dose often 114 µM), hits mostly inhibitors. hit rate 0.56% among 390,000. AID 540317, 2011; note: nearly all actives have a fitted effect of over 70% in size
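HP1-beta protein (50 nM final) preincubated 30 min at room temperature with biotinylated H3(1-18)K9me3 peptide (50 nM) in PBS pH 7.4, 0.01% Tween-20, then compound added for 30 min. AlphaScreen streptavidin donor/nickel chelate acceptor beads (10 ug/mL final), 30 min dark, luminescence read.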
G9a inh: qHTS Assay for Inhibitors of Histone Lysine Methyltransferase G9a. Histone-lysine N-methyltransferase EHMT2 (Homo sapiens), Q96KQ7. Potency, µM (series often up to 102 µM), actives largely listed as inhibitors. hit rate 8.8% among 350,000. G9a H3K9 monomethylation, AlphaScreen, 2 h; note: nearly all actives have a fitted effect of over 75% in size
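Compounds were preincubated with 20 nM G9a for 15 min, after which biotinylated H3K9 peptide (500 nM) and SAM (20 uM) started a 2 h room-temperature reaction. Monomethylated product was quantified by antibody-based AlphaScreen chemiluminescence.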
BAZ2B inh: qHTS Assay for Inhibitors of BAZ2B; Bromodomain adjacent to zinc finger domain protein 2B (Homo sapiens), Q9UIF8; AlphaScreen BAZ2B-H3K14Ac peptide displacement; Potency, µM (top dose mostly 114 µM), actives largely listed as inhibitors; hit rate 4.4% among 360,000; AID 504333, 2011; note: nearly all actives have a fitted effect of over 60% in size
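BAZ2B 50 nM plus b-H3(5-23)K14Ac 50 nM, PBS pH 7.4/0.01% Tween-20, 30 min RT; compound added (max 110 uM), 30 min RT; streptavidin donor/Ni-chelate acceptor beads 10 ug/mL final, 20 min dark; AlphaScreen read.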
PLK1 PBD inh: qHTS for Inhibitors of PLK1-PDB (polo-like kinase 1 - polo-box domain): Primary Screen. Serine/threonine-protein kinase PLK1 (Homo sapiens), P53350. Potency, µM, hits mostly inhibitors. AID 720504, 2013. Plk1 PBD binding of FITC phosphopeptide, fluorescence polarization. hit rate 2.8% among 360,000; note: series mostly up to about 57 µM; nearly all actives have a fitted effect of over 65% in size
JMJD2A Tudor inh: qHTS Assay for Inhibitors of JMJD2A-Tudor Domain. AlphaScreen JMJD2A-Tudor / H3K4me3 peptide binding. Lysine-specific demethylase 4A (Homo sapiens), O75164. hit rate 4.4% among 390,000. Potency, µM (highest dose often 114 µM), usual class: inhibitors; note: nearly all actives have a fitted effect of over 50% in size
Hits are given with their value; - = inactive; ? = inconclusive; . = no result given; ! = not active in a repeat; [ ] = remark or other dose. Most compounds without a hit are left out; they make up all but 12% or so of the library. Calls come from the whole dose curve; as a rule, active = well fitted curve in the direction sought with a large enough effect; inconclusive = small, poorly fitted or top-dose-only effect, or another doubt; inactive = no such curve, though single readings can be large; an effect the other way counts as inactive or inconclusive.

SMILES | Sfp inh | HP1b chromo inh | G9a inh | BAZ2B inh | PLK1 PBD inh | JMJD2A Tudor inh
COc1ccc(C)cc1NC(=O)Cc1csc(NC(=O)Nc2ccccc2OC)n1 | . | . | . | . | 30µM | .
CCCCCCCCCCC1=C(C)C(=O)C(OC)=C(OC)C1=O | - | . | 5µM | . | . | .
Cc1cc(C)c(C)c(C(=O)CSc2nnc(C)c(=O)[nH]2)c1C | ? | . | 50.1µM | - | . | .
CC(C)COC(=O)c1ccc2c(c1O)C(=O)c1ccccc1C2=O | - | ? | ? | 10µM | - | 7.9µM
NC(=O)CN1C(=O)C2CCCCN2C(=O)c2ccccc21 (centres undefined) | - | - | - | - | - | -
O=C(Nc1ccc(F)cc1F)c1ccc(-n2cccn2)c([N+](=O)[O-])c1 | - | - | -[12.7 µM] | ? | - | -
Cc1ccc(CN2CCCn3nc(C(=O)NCc4cc(C)ccc4C)cc3C2=O)cc1 | . | - | - | - | . | -
O=S(=O)(NN=Cc1ccc(O)cc1O)c1cc(Cl)c(Cl)cc1Cl | . | - | . | . | - | -
O=C(N/N=C1/C[C@@H](O)[C@@H](O)[C@@H]2[C@@H]3C(=O)N(C[C@@H]4CCCO4)C(=O)[C@H]3CC[C@@H]12)OCc1ccccc1 | - | . | . | . | . | .
CCOC(=O)c1cnc2c(cnn2CC)c1NN=C(C)C | 45µM! | . | 30µM | . | . | .
O=C(NNc1ncc(C(F)(F)F)cc1Cl)c1c(Cl)cccc1Cl | - | - | - | - | - | -
Nc1cc(S(=O)(=O)Nc2ccccc2Cl)ccc1N1CCOCC1 | - | - | ? | - | - | -
CN(C)c1ccc(C(CNS(=O)(=O)c2ccc([N+](=O)[O-])cc2)N2CCCC2)cc1 (centres undefined) | . | ? | 44.7µM | - | - | 44.7µM
Cc1ccc(CNC(=O)CSc2c(C(C)C)cnc3c2c(=O)n(C)c(=O)n3C)cc1 | . | - | - | - | . | -
O=C(Cc1cn2ccsc2n1)Nc1nc2c(s1)CCCC2 | - | - | - | - | - | -
COc1ccc(C2c3c(nc(CCc4ccccc4)[nH]c3=O)Oc3ccc4ccccc4c32)cc1OC (centres undefined) | . | . | . | . | . | -
Cc1c(C(=O)N2CCOCC2)c(S(=O)(=O)Nc2cccc(Br)c2)c(C)n1C | - | ? | . | - | 27µM | ?
CCOc1ccc(N(CC(=O)O)S(=O)(=O)c2cccnc2)cc1 | - | - | 79.4µM | - | - | -
CC(=O)Nc1ccc(S(=O)(=O)N(CCCN2CCOCC2)Cc2cccs2)cc1 | - | - | 40µM | 79µM | - | 45µM
COc1ccc(N2CC(O)=C(c3nc(-c4ccc(Br)cc4)cs3)C2=N)cc1 | - | - | - | - | - | -
CC(C)Cn1c(N)c(C(=O)CSc2nc3ncc(Cl)cc3[nH]2)c(=O)n(C)c1=O | . | - | 28.2µM | - | - | ?
O=C(CSc1ccccc1)N1CCCC(Nc2ccccc2)C1 (centres undefined) | - | - | - | - | 8.44µM | 15.8µM
COc1cccc(NC(=O)CN(C)C(=O)c2ccc3c(c2)CC(c2ccccc2)OC3=O)c1 (centres undefined) | . | - | -[2.33 µM] | ? | - | 89.1µM
COc1c(F)c(F)cc2c(=O)c(C(=O)O)cn(C3CC3)c12 | - | - | - | ? | - | 28µM
COc1ccc(/C=N/N2CCN(c3ccccc3OC)CC2)cc1Br | - | - | -[0.501 µM] | 40µM | - | ?
SMILES | Sfp inh | HP1b chromo inh | G9a inh | BAZ2B inh | PLK1 PBD inh | JMJD2A Tudor inh
O=C1c2ccccc2C(=O)c2c1oc(C(F)(F)F)c2C(=O)c1ccccc1 | - | ? | 4µM | 7.1µM | - | ?
CCCCCSc1nc2sc3c(c2c(=O)n1-c1ccc(OC)cc1)CCN(C(C)=O)C3 | . | - | 11µM | - | . | ?
Nc1cc(=O)[nH]c(=O)n1Cc1ccccc1 | - | - | - | - | - | -
Cc1c(NC(=O)CN(c2ccccc2)S(=O)(=O)c2ccc(F)cc2)c(=O)n(-c2ccccc2)n1C | - | - | . | - | - | -
CCCCNC(=O)C1=CC(c2ccc3c(c2)OCO3)=NS(=O)(=O)N1C | . | - | - | - | . | -
N#Cc1cc(-c2ccccc2)oc1/N=C/c1ccccc1O | - | - | ? | - | - | 79µM
